Assay outcomes deposited in PubChem BioAssay by National Center for Advancing Translational Sciences (NCATS).
An excerpt weighted towards active compounds, which were near 5.9% of everything screened.
FBPA coupling cs: counter-screen for Giardia aldolase inhibitors: coupling enzyme system. coupling enzyme system counterscreen, AmpLite Red fluorescence. activity change, negative = inhibition, % at 58.2 µM, hits read low. 0.67% of 290,000 active; in the data active means activity change below about -30%
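Compounds tested against the coupling enzymes alone at 57.5 uM final; readout was AmpLite Red fluorescence (525/598 nm) after 20 min at RT.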
RORgamma inh: inhibitors of mouse ROR gamma transcriptional activity; 5.4% of 310,000 active; P51450; Potency, µM (titrated, usually from 53.6 µM), for the others: at the highest dose activity change, negative = inhibition, usual class: inhibitors; Drosophila S2 Gal4-RORgamma UAS-luciferase reporter, 20 h; further: potency means the concentration at half of the fitted maximal effect; nearly all actives have a fitted effect of over 60% in size
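Luminescence from a UAS-regulated Photinus luciferase reporter in stably transfected Drosophila Schneider cells is measured; decreased signal marks ROR gamma inhibition. Fusion expression is induced by 700 uM copper sulfate for 20 hr.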
GALK inh: blocks human galactokinase activity; P51570; Purified GALK, Kinase-Glo residual ATP luminescence; Potency, µM (highest dose often 57.5 µM), for inactives: top-dose activity change, negative = inhibition, hits mostly inhibitors; 0.007% of 270,000 active; further: potency means the concentration at half of the fitted maximal effect
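ATP-depletion format; final 35 uM ATP, 100 uM D-galactose, 5 nM enzyme; pH 8.0 HEPES/Mg2+ buffer; 60 min RT; luminescence read 10 min after detection reagent.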
VP16 counter: Gal4-VP16 reporter inhibition counter-screen; Potency, µM (highest dose often 53.6 µM), without a hit: top-dose activity, negative = inhibition, most hits filed as inhibitors; 3.5% of 310,000 active; Drosophila S2 Gal4-VP16 UAS-luciferase, luminescence, 20 h; AID 2546;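 further: Gal4-VP16 expression switched on by copper sulfate through the metallothionein promoter; potency means the concentration at half of the fitted maximal effect; nearly all actives have a fitted effect of over 50% in size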
rTrxR1 inhibitor: blocks rat thioredoxin reductase 1. O89049. recombinant rTrxR1, NADPH fluorescence consumption, selenite substrate. Potency, µM (top dose mostly 114 µM), for the others: at the top dose activity change, negative = inhibition, usual class: inhibitors. 1% of 390,000 active. AID 588453; further: potency means the concentration at half of the fitted maximal effect; nearly all actives have a fitted effect of over 65% in size
Target sequence (O89049 whole entry, looked up): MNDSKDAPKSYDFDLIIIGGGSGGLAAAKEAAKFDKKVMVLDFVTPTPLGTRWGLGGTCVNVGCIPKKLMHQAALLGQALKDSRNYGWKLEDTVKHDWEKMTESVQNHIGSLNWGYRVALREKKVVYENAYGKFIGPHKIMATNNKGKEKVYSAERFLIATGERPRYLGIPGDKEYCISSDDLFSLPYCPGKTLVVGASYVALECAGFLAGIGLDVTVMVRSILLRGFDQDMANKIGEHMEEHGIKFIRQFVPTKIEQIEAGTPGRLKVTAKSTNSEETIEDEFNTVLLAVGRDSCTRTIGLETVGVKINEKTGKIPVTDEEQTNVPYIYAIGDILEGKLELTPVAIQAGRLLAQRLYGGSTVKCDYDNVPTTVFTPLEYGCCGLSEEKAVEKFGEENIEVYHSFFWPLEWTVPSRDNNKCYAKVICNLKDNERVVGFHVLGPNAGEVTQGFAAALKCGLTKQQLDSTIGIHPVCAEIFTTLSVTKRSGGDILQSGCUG
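Rat TrxR1 (90 nM in the dispensed reagent) was pre-reduced with 400 uM NADPH for 5 min at room temperature, then incubated with compound for 15 min. After 400 uM selenite was added, NADPH fluorescence (Ex 340/Em 450 nm) was followed for 8 min.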
TrxR1 substrate: substrates of rat thioredoxin reductase 1. O89049. purified TrxR1 substrate turnover, NADPH consumption readout. Potency, µM (series often up to 114 µM), for the others: at the top dose activity change, negative = substrate turnover. 0.01% of 390,000 active. AID 588456; further: potency means the concentration at half of the fitted maximal effect; nearly all actives have a fitted effect of over 50% in size
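Rat TrxR1, dispensed at 90 nM, was prereduced with 400 uM NADPH (final) for 5 min at ~22 deg C, then incubated with compound 15 min before 400 uM selenite. A first-read NADPH fluorescence drop versus no-compound background flagged substrates.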
Numbers without * were called inactive; ? = inconclusive; . = not tested or not shown; [ ] = remark or other dose. Unless noted, the call rests on the fitted dose curve; in most records, active means well fitted curve in the direction sought with a large enough effect; inconclusive means small, poorly fitted or top-dose-only effect, or another doubt; inactive means no such curve, though single readings can be large; an effect the other way counts as inactive or inconclusive. On the % scale 0 is the no-effect control and ±100 the full control effect.

SMILES	FBPA coupling cs	RORgamma inh	GALK inh	VP16 counter	rTrxR1 inhibitor	TrxR1 substrate
Cc1ccc(C)c(-c2nnc(NC(=O)c3ccco3)o2)c1	.	.	.	.	-4%	-8%
CC(=O)c1cn(CCOc2cc(C)ccc2C)c2ccccc12	-3	?	0%	4µM*	14%	5%
N#CC1=C(N)C(C#N)(C#N)C(c2cccnc2)C2CCCC=C12 (stereo not drawn)	-36*	?	1%	2%	.	.
Cc1ccc(CNc2ccc3c(c2)ncn3C)cc1	-1	8%	-1%	6%	-8%	14%
CN(Cc1ccccc1)C(=O)Cn1nc(C(F)(F)F)c2c1CCC2	2	27%	6%	8%	6%	-1%
CS(=O)(=O)N1CCN(/[N+]([O-])=N/Oc2ccc([N+](=O)[O-])cc2[N+](=O)[O-])CC1 (tested in a mixture with another compound)	.	.	.	.	11µM*	5%
CCC(C)(C(=O)NC1CCCC1)N(Cc1cccs1)C(=O)c1ccccn1 (stereo not drawn)	-38*	-1%	4%	-2%[10 µM]	26%[57.1 µM]	-14%[57.1 µM]
COc1ccc(C)cc1-n1nnnc1SC/C(O)=C(\C#N)c1nc2ccccc2[nH]1	-13	13µM*	-2%	?	-15%	-8%
CC(C)[C@H](N)C(=O)OCCOCn1cnc2c(=O)[nH]c(N)nc21	3	8%	.	1%	5%	-3%
Cc1cc2c([nH]c3ccccc32)c2c1OC(C)(C)C=C2	-7	-19%	-3%	3%	4%	-9%
Cc1ccccc1OCC(=O)N/N=C/c1ccc([N+](=O)[O-])o1	4	2.5µM*	0%	11µM*	?	-6%
CCc1cccc(NC(=S)N(CCCN2CCOCC2)C(C)c2cc3cccc(OC)c3o2)c1 (stereo not drawn)	-1	11µM*	-1%	?	14%	6%
Cc1ccc(F)c(NC(=S)Nc2cccc3ccccc23)c1	3	11µM*	7%	?	.	.
CC(C)(C)c1ccc(/C=C/C(=O)NC2=NCCS2)cc1	-2	2.8µM*	0%	4.5µM*	15%[57.1 µM]	-9%[57.1 µM]
CC(C)(C)c1ccc(OC(=O)Nc2ccc(O)c(C(=O)O)c2)cc1	10	?	-3%	1.3µM*	13%	98%[57.1 µM]
Cn1c(=O)c2c(nc(NCc3ccc4c(c3)OCO4)n2Cc2ccc(F)cc2)n(C)c1=O	1	-37%	-1%	10µM*	-9%	-11%
CS(=O)(=O)N1CCN(/[N+]([O-])=N/Oc2ccc([N+](=O)[O-])cc2[N+](=O)[O-])CC1	.	.	.	.	8.9µM*	-3%
O=C(CNC(=O)c1nc[nH]c1C(=O)N1CCNCC1)OCc1ccccc1	.	.	.	.	-14%	5%
COc1cc(NC(=O)CSc2nc3c(C)ccc(C)c3cc2C)c(C(=O)O)cc1OC	1	24%	.	?	-3%	-5%
COc1cc(C(=O)N2CCC3(CC2)NCCc2[nH]cnc23)cc(OC)c1OC	.	-15%	-1%	-12%	7%	-4%
COc1ccc(CCN(C)C(=O)CNC(=O)c2ccccc2F)cc1OC	6	-5%	-3%	-14%	47%	14%
COc1cc(C2C(C#N)=C(N)N(c3cccnc3)C3=C2C(=O)CCC3)ccc1O (stereo not drawn)	-3	-1%	1%	1%	-23%	-7%
COc1ccc(OC)c(NC(=O)c2cc(-c3ccc(C)cc3O)n[nH]2)c1	1	0%	0%	-22%	-9%	-6%
CCN=C1NN=C(c2cc(C)n(Cc3ccco3)c2C)CS1	3	0.28µM*	0%	?	-9%	-8%
COCCCn1c(SCC(=O)N2CCCCC2C)nnc1-c1ccco1 (stereo not drawn)	0	14%	0%	2%	?	13%
SMILES	FBPA coupling cs	RORgamma inh	GALK inh	VP16 counter	rTrxR1 inhibitor	TrxR1 substrate
CCOc1ccc(N2C=Nc3ccc(OCC)cc3C2)cc1	3	-34%	.	-21%	21%	1%
Cc1ccc(C)c(NC(=S)Nc2cccnc2)c1	2	?	7%	-5%	?	0%
O=C(NCc1cccs1)c1ccccc1	1	-6%	1%	-5%	-4%	5%[57.1 µM]
Oc1c(Br)cc(/C=N/NC(=S)NCc2ccco2)cc1Br	9	?	3%	-10%	?	-7%
CCOC(=O)c1c(NC(=O)CN2C(=O)NC3(CCCCC3C)C2=O)sc(C(=O)N(C)C)c1C (stereo not drawn)	.	.	.	.	11%	3%
Cc1ccc(NC(=O)c2oc3ccc(S(=O)(=O)N4CCC5(CC4)OCCO5)cc3c2C)cc1Cl	.	.	.	.	4%[57.1 µM]	-4%[57.1 µM]
O=C(CN(C(=O)CCC(=O)Nc1nccs1)c1ccc(F)cc1)NCc1ccccc1	0	-1%	-2%	5%	19%	2%
CCCc1nnc(NC(=O)CCC(=O)Nc2ccc(Cl)cc2)s1	-2	-3%	5%	0%	19%	0%
O=C(COc1ccccc1Cl)NC(=S)Nc1ccccc1N1CCCC1	-2	5.6µM*	9%	7.9µM*	-6%	0%
CCc1cc(OCCCSc2nc(C)cc(=O)[nH]2)ccc1Cl	8	?	0%	8.9µM*	29%	8%
Cc1nnc(C)n1/N=C/c1ccc(-c2ccccc2Cl)o1	9	-9%	7%	1%	19%[57.1 µM]	-17%[57.1 µM]
CCCn1c(N)c(C(=O)COC(=O)c2c(C)noc2C)c(=O)n(C)c1=O	0	21%	1%	-14%	9%[57.1 µM]	-8%
COC(=O)c1ccc2c(=O)n(CCCCCC(=O)N3CCN(c4ccc(OC)cc4)CC3)c(=O)[nH]c2c1	.	.	.	.	5%[57.1 µM]	-3%[57.1 µM]
FC(F)(F)c1nc(N2CCCC2)ncc1-c1nnnn1-c1ccc(Cl)cc1	-2	-40%	2%	16µM*	19%[57.1 µM]	8%[57.1 µM]
CCC(NC(=S)NC1CCCCC1)c1ccccc1 (stereo not drawn)	1	3.2µM*	-4%	7.1µM*	.	.
COc1cccc(-n2nnnc2SCC(=O)Nc2nc3c(s2)CCCC3)c1	1	3.2µM*	0%	8.9µM*	18%	1%
COc1cccc(CN(C)C(=O)c2cccc(S(=O)(=O)N3CCN(c4ccc(F)cc4)CC3)c2)c1OC	.	.	.	.	21%	-12%[57.1 µM]
Cc1cccc(NC(=O)/C=C/c2ccc(Cl)cc2)n1	-5	1.6µM*	0%	7.1µM*	-20%	-10%
CC(C)(C)c1ccc(C(=O)NCCOc2ccccc2F)cc1	-2	7.1µM*	-1%	6.3µM*	5%	-10%
Cc1ccccc1-c1cc(-c2ccccc2O)on1	-1	13µM*	0%	-27%	14%	11%
